Rows were chosen to be rich in hits. Some 21% of all compounds tested hit in one or more screens of this group.
Shiga inhibitor: blocks Shiga toxin action in Vero cells; inhibition, % at 38.7 µM; Vero cells, Shiga toxin protein synthesis inhibition reporter; hit rate 9.2% among 290,000; in the data active = inhibition mostly above about 28%, no sharp cut-off; inactive = mostly below about 43%
CHX counter: affects cycloheximide protein synthesis inhibition readout, counter-screen | cell reporter, cycloheximide protein synthesis inhibition counterscreen | max response, % | hit rate 12% among 300,000; in the data active = max response mostly above about 13%, no sharp cut-off; inactive = mostly below about 14%; note: read at 38.3 µM for the half of the compounds with a filed dose
Pf growth 48h: inhibits P. falciparum growth in the first generation, 48 h | P. falciparum luciferase growth in erythrocytes, 48 h | AID 504832 | hit rate 5.9% among 310,000 | Potency, µM (doses to about 28.7 µM), hits mostly inhibitors
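First compound was added to culture medium, then infected red cells at 0.1% parasitemia and 2% hematocrit (final). After incubation at 37 C under 5% CO2, luciferase detection reagent was dispensed and light output recorded.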
NS1 function inh: influenza NS1 inhibition | hit rate 0.4% among 270,000 | Potency, µM (titrated, usually from 46.1 µM); calls by dose curve; note: actives are rising curves; nearly all actives have a fitted effect of over 50% in size
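In this qHTS, NS1 from influenza A is expressed in budding yeast, where it slows growth. Cells are switched from glucose to 2% galactose medium (pH 6.0, -URA), treated with compound, and growth recovery is read at OD600.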
Pf growth 96h: inhibits malaria parasite growth, 96 h. P. falciparum luciferase reporter growth, 96 h. Potency, µM (doses to about 28.7 µM), usual class: inhibitors. hit rate 6.9% among 320,000. AID 504834
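96 h incubation, 37 C, 5% CO2, of luciferase-reporter P. falciparum-infected RBCs (2% hematocrit, 0.05% parasitemia final) with test compounds; endpoint luminescence.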
Of the large screens only hits and unclear results are named; the others gave an inactive call. Unless noted, calls come from the whole dose curve; as a rule, active = well fitted inhibition curve with a large enough effect; inconclusive = small, poorly fitted or top-dose-only effect, or another doubt; inactive = no such curve, though single readings can be large or run the other way.

CCn1c(SCC(=O)Nc2cc(C)on2)nc2sc(C)c(C)c2c1=O	Pf growth 96h 11.7µM
C/C(=N/Nc1nc(C)c(C)s1)c1cccc([N+](=O)[O-])c1	Shiga inhibitor 30, CHX counter 30, Pf growth 48h inconclusive, Pf growth 96h inconclusive
CC(C)CCC(C(=O)NC(C)c1ccccc1)C(=O)NC(C)c1ccccc1 (centres undefined)	none
Cc1cccc(-c2cccc(NC(=O)C3CCCN(C(=O)c4cccnc4)C3)c2)c1 (centres undefined)	Pf growth 96h inconclusive
CC(=O)Nc1ccc2nc3c(=O)n(C)c(=O)n(C)c3nc2c1	none
Cc1csc(NC(=O)C(C)Oc2ccc(Cl)cc2C)n1 (centres undefined)	Pf growth 48h 13µM, Pf growth 96h inconclusive (no result: Shiga inhibitor, CHX counter, NS1 function inh)
CCN1CCN(C(=O)c2cc3cc(F)ccc3[nH]2)CC1	Pf growth 48h inconclusive, Pf growth 96h inconclusive
c1ccc(SCCCCN2CCOCC2)cc1	CHX counter 15, Pf growth 48h inconclusive, Pf growth 96h inconclusive
COc1ccc(C(=O)NCc2ccncc2)cc1OC	none
O=C(CC(C(=O)N1CCc2ccccc21)n1ccnc1)N1CCc2ccccc2C1 (centres undefined)	none
CS(=O)(=O)Nc1nnc(SCC(=O)N(c2ccccc2)c2ccccc2)s1	Pf growth 96h 2.6µM
O=C(O)c1ccc(COCC(F)(F)C(F)F)o1	none (no result: Pf growth 96h)
O=C(Nc1ccc(Cl)cc1Cl)NC1CCCC1	Pf growth 96h inconclusive (no result: NS1 function inh)
Cc1ccc(C(=O)N2CCN(Cc3ccccc3)CC2)cc1S(=O)(=O)N1CCOCC1	Pf growth 96h inconclusive (no result: Shiga inhibitor, CHX counter, NS1 function inh)
COc1ccc(-c2cc3nnc(-c4ccccc4)nc3s2)cc1	Shiga inhibitor active, CHX counter 49.8
Cc1cc(N/N=C/c2ccccc2Cl)nc(NCc2ccccc2)n1	CHX counter 28.4, Pf growth 48h 1.47µM, Pf growth 96h inconclusive
Cc1cc(N2CCN(c3ccccn3)CC2)n2c(nc3ccccc32)c1C#N	Pf growth 48h 4.7µM
CC1CN(S(=O)(=O)c2cc(C(=O)N(CCc3ccccc3)Cc3ccccc3)ccc2Cl)CC(C)O1 (centres undefined)	Pf growth 48h 5.2µM, Pf growth 96h 5.2µM (no result: Shiga inhibitor, CHX counter, NS1 function inh)
CCn1c(C)cc(C=C2C(=O)c3ccccc3C2=O)c1C	Shiga inhibitor 82.2, CHX counter 62.0
COc1ccc(CCNc2ncnc3[nH]ncc23)cc1OC	Pf growth 96h 15µM
CC(C(=O)Oc1ccc2c(c1)OCO2)N1C(=O)c2ccccc2C1=O (centres undefined)	none
CC1Sc2ccc(S(=O)(=O)N3CCC(C(=O)N(C)Cc4ccco4)CC3)cc2NC1=O (centres undefined)	Pf growth 48h 11.7µM
CCOC(=O)[C@@H]1[C@H]2COc3ccc(Br)cc3[C@@H]2N2C(=O)N(c3cccc(C)c3)C(=O)[C@]12C	Pf growth 96h inconclusive
O=C(c1ccco1)N(c1ccccn1)c1ccccn1	none (no result: Pf growth 96h)
Cc1ccc(N(CC(=O)N/N=C/c2cc(C)n(-c3ccccc3C)c2C)S(C)(=O)=O)cc1	Pf growth 48h inconclusive
Cc1ccnc(NS(=O)(=O)c2cc(-c3cc(C)no3)ccc2C(C)C)c1	Shiga inhibitor 28.2, CHX counter 17.3, Pf growth 96h 10.4µM
Cc1cc(C=C2C(=O)c3ccccc3C2=O)c(C)n1C	Shiga inhibitor 63.0, CHX counter 64.8, Pf growth 96h 4.65µM
C[N+](C)(C)CCOC(=O)C(O)(c1ccccc1)c1ccccc1	Pf growth 96h 11µM (no result: Shiga inhibitor, CHX counter, NS1 function inh)
Cc1c(OCC(=O)NCc2cccnc2)ccc2c3c(c(=O)oc12)CCCC3	Pf growth 96h 13µM
CCOC(=O)c1ccc2c(c1)[nH]c(=S)n2CC	Shiga inhibitor 88, CHX counter 29
Cc1ccc(S(=O)(=O)N2CCOCC2)cc1C(=O)OCC(=O)N(Cc1ccccc1)C(C)C	Pf growth 48h 15µM, Pf growth 96h inconclusive (no result: Shiga inhibitor, CHX counter, NS1 function inh)
CCc1ccccc1N1CC23C=CC(O2)C(C(=O)OCC(C)C)C3C1=O (centres undefined)	Pf growth 96h 3.7µM (no result: Pf growth 48h)
CSc1ncc(C(=O)Nc2ccccc2Cl)c(C)n1	Pf growth 96h inconclusive
N#Cc1cnn2c(N)c(-c3ccc(Cl)cc3)cnc12	none (no result: NS1 function inh)
NC(=O)Cc1nc(-c2ccccc2)cs1	Pf growth 96h inconclusive
CCn1c(Cc2ccccc2)nnc1SCC(=O)Nc1cc(C)on1	Pf growth 96h 8.3µM
Nc1ccc(S(=O)(=O)Nc2cccc3cccnc23)cc1	none (no result: Pf growth 48h, NS1 function inh, Pf growth 96h)
CC1(C)CC(=O)C(C=Nc2ccc3c(c2)OCO3)=C(O)C1	Shiga inhibitor 81.4, CHX counter 39.1 (no result: Pf growth 96h)
COc1cccc(OC)c1OCCCCN1CCCC1	Pf growth 96h inconclusive
Cc1ccc(S(=O)(=O)NCC(=O)N2CCCC2C(=O)O)cc1 (centres undefined)	none
Cc1ccc(NC(=S)NCCC(c2ccccc2)c2ccccc2)c(C)c1	Pf growth 48h inconclusive, Pf growth 96h inconclusive
Cc1cccc(C)c1NC(=O)CN(C)C(=O)[C@H](C)NC(=O)c1ccco1	none (no result: Shiga inhibitor, CHX counter, NS1 function inh)
O=C(Nc1ccccc1)OCCOc1ccccc1	Shiga inhibitor 61, CHX counter 32 (no result: Pf growth 48h, Pf growth 96h)
CC1(NC(=S)Nc2ccccc2)CCS(=O)(=O)C1 (centres undefined)	none
O=C1CNC(=S)N1C1CCCCCC1	none
Cc1ccc(Cn2nnnc2CN2CCC(n3nnc4cc(C)ccc43)CC2)cc1	Pf growth 48h inconclusive, Pf growth 96h 13µM
Cn1c(SCc2ccccc2Cl)nc2c1c(=O)[nH]c(=O)n2C	Pf growth 48h inconclusive, Pf growth 96h inconclusive
O=C(CSc1ccc(Cl)cc1)N1CCOCC1	Shiga inhibitor 68, CHX counter 29 (no result: Pf growth 96h)
S=c1[nH]nc(-c2ccccn2)n1/N=C/c1ccc(Br)s1	Pf growth 96h inconclusive
Cc1cc(C)cc(NC(=O)c2cccc(C(=O)Nc3cc(C)cc(C)c3)n2)c1	none
COc1ccc(/C=C2\OC(=O)c3c(OC)cccc32)cc1OC	CHX counter 38
CN(CCC#N)C(=O)COC(=O)c1ccccc1OCc1ccccc1Cl	none (no result: NS1 function inh)
COC(=O)C1C2C=CC3(CN(C(C)c4ccc(OC)cc4)C(=O)C13)O2 (centres undefined)	Pf growth 48h inconclusive
O=C(c1ccc2[nH]c3c(c2c1)CCCC3)N1CCN(c2ccc(F)cc2)CC1	none
COCCn1c(N)c(C(=S)NC(=O)c2cccs2)c(=O)[nH]c1=O	none
CC(Sc1ccc(Cl)cc1)C(=O)NNC(=O)c1csc(N2CCOCC2)n1 (centres undefined)	none
C=CCCC(=O)Nc1ccc(Br)cn1	none
O=C(N/N=C/c1ccc(F)cc1)c1cccc(NC(=O)c2ccccc2Cl)c1	Shiga inhibitor 36, CHX counter 20
O=C(O)COc1ccccc1/C=N/NC(=O)c1cccc(S(=O)(=O)N2CCOCC2)c1	none (no result: NS1 function inh)
Nc1c(C(=O)NCc2ccco2)c2nc3ccccc3nc2n1Cc1ccc(F)cc1	Pf growth 48h 1.85µM, Pf growth 96h inconclusive
